SW480 rerep: inducers of DNA re-replication in SW480 colon cancer cells. SW480 DNA re-replication, Hoechst DNA content imaging, 48 h. Potency, µM (doses to about 46.1 µM), most hits filed as activators. 340,000 compounds, 1.8% hits; further: nearly all actives have a fitted effect of over 55% in size
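Compounds, transferred as 23 nL by pin tool, were incubated with cells for 48 hr; DNA content per nucleus was then quantified by Hoechst staining and fluorescence plate imaging.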
MCF10A rereplic: induces DNA re-replication in MCF 10a normal breast cells | MCF 10A DNA re-replication, Hoechst nuclear intensity, 48 h | Potency, µM (titrated, usually from 46.1 µM), actives largely listed as activators | 350,000 compounds, 2.9% hits; further: nearly all actives have a fitted effect of over 50% in size
KB-V1 MDR tox: KB-V1 MDR subline cytotoxicity; 400,000 compounds, 3.4% hits; KB-V1 MDR cells viability, CellTiter-Glo, 72 h; AID 1347076; Potency, µM (doses to about 46.1 µM), most hits filed as cytotoxic; further: nearly all actives have a fitted effect of over 60% in size
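Luminescent ATP read-out (CellTiter-Glo, 10 min) measures survival of drug-selected KB-V1 MDR cells after 72 h, 37 degrees C compound exposure. Medium: phenol-red-free DMEM, 10% FBS. Values from fitted concentration-response curves.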
ASM inhibitor: inhibitors of human secretory acid sphingomyelinase | P17405 | Potency, µM (doses to about 57.5 µM), hits mostly inhibitors | placental ASM, HMU-PC fluorogenic substrate, 60 min | 340,000 compounds, 0.006% hits
Target sequence (P17405 47-631 limits assumed): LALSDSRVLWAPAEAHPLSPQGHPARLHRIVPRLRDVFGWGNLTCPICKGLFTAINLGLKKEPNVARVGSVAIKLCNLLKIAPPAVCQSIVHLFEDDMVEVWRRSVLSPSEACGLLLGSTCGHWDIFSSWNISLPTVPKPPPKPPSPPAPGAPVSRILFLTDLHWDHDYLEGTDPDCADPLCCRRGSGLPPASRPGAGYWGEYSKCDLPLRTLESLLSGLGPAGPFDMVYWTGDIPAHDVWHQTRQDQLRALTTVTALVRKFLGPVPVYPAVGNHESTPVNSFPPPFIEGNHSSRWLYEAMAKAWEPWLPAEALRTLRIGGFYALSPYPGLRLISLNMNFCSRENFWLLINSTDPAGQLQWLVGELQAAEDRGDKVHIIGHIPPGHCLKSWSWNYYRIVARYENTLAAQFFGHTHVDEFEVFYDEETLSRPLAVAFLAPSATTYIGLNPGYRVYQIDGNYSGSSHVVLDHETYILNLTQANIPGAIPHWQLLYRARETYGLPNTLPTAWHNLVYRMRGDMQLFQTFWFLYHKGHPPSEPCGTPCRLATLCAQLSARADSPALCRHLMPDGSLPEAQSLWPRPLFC
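qHTS format. ASM enzyme prepared from human placenta hydrolyses the fluorogenic substrate HMU-PC0 (9 uM final) over 60 min at 37 °C after a 10 min compound preincubation.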
Giardia kill: Giardia lamblia killing | Giardia lamblia trophozoite viability | activity change, % at 7.66 µM, hits read low | 340,000 compounds, 0.15% hits | AID 540267; in the data active means activity change below about -80%; inconclusive means between about -30% and that limit;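 further: parasites exposed to compound for two days anaerobically before the ATP read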
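Trophozoites 100 cells/well + cpd; 48 hrs, 37 deg C, anaerobic. ATPLite 1-Step added, 15-30 min RT, luminescence read (ATP-based viability).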
KB-3-1 cytotox: kills parental KB-3-1 adenocarcinoma cells. KB-3-1 viability, CellTiter-Glo ATP luminescence, 72 h. Potency, µM (highest dose often 46.1 µM), most hits filed as cytotoxic. 400,000 compounds, 1.4% hits; further: nearly all actives have a fitted effect of over 60% in size
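Screening of KB-3-1 cells (DMEM, 10% FBS, phenol-red free) ran from lowest to highest compound concentration; after 72 h at 37 °C viability was read luminescently and curves fitted.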
Hits are given with their value; i = inactive; ? = inconclusive; nt = no result given; ! = repeats disagree. The list is not random: actives were taken first. Their share in the collection is about 6.9%. Unless noted, the call rests on the fitted dose curve; in most records, active means well fitted curve in the direction sought with a large enough effect; inconclusive means small, poorly fitted or top-dose-only effect, or another doubt; inactive means no such curve, though single readings can be large; an effect the other way counts as inactive or inconclusive.

SMILES	SW480 rerep	MCF10A rereplic	KB-V1 MDR tox	ASM inhibitor	Giardia kill	KB-3-1 cytotox
Cc1oc(-c2ccc(C(=O)NCc3ccccc3Cl)cc2)nc1CN1CCc2ccccc21	nt	nt	?	nt	nt	5.8µM
COP(=O)(OC)OC(c1ccc(Cl)cc1)P(=O)(OC)OC (configuration not stated)	i	i	nt	nt	nt	nt
CCN1CCN(C(=O)c2cc(COc3ccc4ncccc4c3)on2)CC1	i	i	16µM	i	i	i
CC1=NN(C(N)=S)C(=O)C1N=Nc1ccc(Cl)cc1Cl (configuration not stated)	i	i	?	i	i	i
COc1ccc(C(=O)CC(=O)c2ccc(OC)cc2)cc1	i	i	?	i	i	i
COc1ccc(NC(=O)c2cccc(F)c2)cc1Cl	i	i	i	i	i	i
Cc1ccc(NC(=O)Cn2nc(C)c(S(=O)(=O)N(C)C)c2C)cc1C	i	i	23.1µM	i	i	i
Cc1ccc(C(=O)NCc2ccncc2)cc1S(=O)(=O)N1CCCCC1	i	i	i	i	i	i
CCCCC(=O)NC(NC(=S)N1CCOCC1)C(Cl)(Cl)Cl (configuration not stated)	i	i	i	i	i	i
CCOC(=O)c1c(S(=O)(=O)N2CCC(C(=O)Nc3ccc(OCC)cc3)CC2)c(C)n(C)c1C	nt	nt	i	nt	nt	i
O=C(O)c1cccc(-n2c(/C=C/c3ccccc3)nc3ccccc3c2=O)c1	?	i	i	i	i	i
COC(=O)Cc1cc(=O)oc2cc(O)ccc12	18.4µM	16.4µM	i	i	i	i
CCCCCCCCNC(=O)/C(C#N)=C/c1ccc2c(c1)OCCO2	i	?	i	i	i	i
N/C(=N\OC(=O)C12CC3CC(CC(C3)C1)C2)c1ccncc1	i	?	i	i	i	i
CCc1cc(C(=O)c2ccccc2OC)c(N)s1	i	i	?	i	i	i
COC1CCN(C(=O)c2cc(COc3cc(C)ccc3C)on2)CC1	nt	nt	?	nt	nt	i
CC(=O)OCCNc1cc(N2CCN(C)CC2)c2noc3c2c1C(=O)c1ccccc1-3	i	i	i	i	i	i
COC(=O)c1c(NC(=O)CCCOc2ccc(C)cc2)sc2c1C(C(=O)OC)CC2 (configuration not stated)	nt	nt	nt	nt	i	nt
COC(=O)c1ccccc1NC(=O)c1nc(-c2ccc(C)cc2)n2c1CCCCC2	nt	nt	14.6µM	nt	nt	?
CC(=O)Nc1ccc(NC(=O)c2ccc3c(c2)CCN3S(=O)(=O)c2ccc(Cl)cc2)cc1	nt	nt	?	nt	nt	i
N/C(=N\OC(=O)c1ccccc1)C(C(=O)NOC(=O)c1ccccc1)C1CCCCC1 (configuration not stated)	?	?	?	i	i	23µM
C[C@@H](C(=O)NCCc1c[nH]c2ccccc12)[C@H]1C[C@]1(C)[C@H](NC(=O)OCc1ccccc1)c1ccccc1	15µM	i	i	i	i	16µM
Cc1nc(NC(=S)NC(=O)c2cncc(Br)c2)ccc1Br	i	i	3.7µM	i	i	?
CCc1ccc(C(c2ccccc2)c2c(C)[nH]c3ccccc23)s1 (configuration not stated)	nt	nt	i	nt	nt	?
Cc1ccc(OCc2cc(C(=O)N3CCCC(O)C3)no2)cn1 (configuration not stated)	?	i	i	i	i	i
CCOc1ccc(C(c2c(O)cc(C)n(CCOC)c2=O)N2CCN(c3ccc(F)cc3)CC2)cc1 (configuration not stated)	nt	nt	?	nt	nt	i
COc1ccc(C(=O)Nc2ccc(S(=O)(=O)NC(C)(C)C)cc2)cc1[N+](=O)[O-]	i	0.13µM	?	i	i	i

Screens (PubChem BioAssay)
